According to PubChem BioAssay (EPA / NIEHS):
Activity calls are given as the source filed them. How the source made its calls: active means hit-call score of the fitted dose curve at least 0.9, where 1 is the maximum; inactive means score below 0.9.

Read-out: C-C motif chemokine 2 (Homo sapiens) (UniProt P13500)
Assay: BSK_KF3CT_MCP1: BioMAP Diversity Plus: KF3CT Assay for Monocyte Chemoattractant Protein 1 (MCP1/CCL2) Biomarker Activity (AID 2283073)
Conditions: primary human keratinocytes with fibroblasts; actives raise or lower the signal
Protocol: BSK_KF3CT is a cell-based, multiplexed-readout assay that uses keratinocytes and foreskin fibroblasts, a human skin primary cell co-culture, with measurements taken at 24 hours after chemical dosing in a 96-well plate.BSK_KF3CT_MCP1 is an assay component measured in the BSK_KF3CT assay. It measures MCP-1 antibody related to regulation of gene expression using ELISA technology.Data from the assay component BSK_KF3CT_MCP1 was analyzed into 1 assay endpoint. This assay endpoint, BSK_KF3CT_MCP1, was analyzed with bidirectional fitting relative to DMSO as the negative control and baseline of activity. Using a type of binding reporter, gain or loss-of-signal activity can be used to understand changes in the signaling as they relate to the gene CCL2. Furthermore, this assay endpoint can be referred to as a primary readout, because this assay has produced multiple assay endpoints where this one serves a signaling function. To generalize the intended target to other relatable targets, this assay endpoint is annotated to the cytokine intended target family, where the subfamily is chemotactic factor.
The levels of cell surface (or secreted, indicated by the prefix "s") biomarker endpoints were measured by ELISA. Overt cytotoxicity to cells in confluent adherent cultures (all systems other than the BT system) was assessed by measuring total protein levels using sulforhodamine B (SRB) staining in parallel cultures at the time of biomarker measurements, indicated as SRB endpoints. For proliferation assays for adherent cell types, individual cell types are cultured at sub-confluence and relative cell numbers quantified by SRB staining at time points optimized for each system (48 h: 3C and CASM3C systems; 72 h: BT and HDF3CGF systems; 96 h: SAg system). SRB was performed by staining cells with 0.1% SRB after fixation with 10% TCA and reading wells at 560 nm.Viability and proliferation of PBMC (T cells) was quantified by Alamar Blue reduction for the SAg and BT systems. For PBMC viability (referred to as PBMC Cytotoxicity within the assay endpoint names), cells were plated (75,000/well in a 96-well plate) and then chemical samples added for 1 h before addition of activators, SEB and TSST-1 (20 ng/mL final concentration each). Cells were incubated for 90 h. Then, Alamar Blue (20 uL/well) (Invitrogen, Cat DAL1100) was added for 6 h, and the plates were read with a fluorescence microplate reader at 546/580 nm (excitation/emission). For PBMC proliferation, cells were plated and activated as above but incubated for only 16 h prior to addition of Alamar Blue. Plates were read after 6 h.

Structure (SMILES)	outcome	AC50
O=C(O)c1ccc2c(c1)nc(C(=O)NC1CCN(C3CC3)CC1)n2Cc1cc(-c2ccc(Cl)s2)on1	inactive	
OC(Cn1cncn1)(Cn1cncn1)c1ccc(F)cc1F	inactive	
Cc1nccn1-c1ccc(Sc2cccc(C3(C(N)=O)CCOCC3)c2)cc1	inactive	
OCCOCCOCCO	inactive	
CCCCC(CC)C(=O)OCCOCCOCCOC(=O)C(CC)CCCC (stereo not given)	inactive	
O=C(O)c1cccc(C[C@@H]2COc3ccc(OCc4nc5cc(F)ccc5s4)cc3[C@@H]2O)c1	inactive	
OCc1ccccc1	inactive	
OCCNCCO	inactive	
C[C@@H](Oc1ccc(CNC(=O)c2cccnc2Oc2ccc3c(c2)OCO3)c(F)c1)C(=O)O	inactive	
CCn1nc(C)c2c1C(=O)NCC(c1ccc(O)cc1)=N2	inactive	
O=S(=O)(O)CCC(F)(F)C(F)(F)C(F)(F)C(F)(F)C(F)(F)C(F)(F)F	inactive	
CCN(CC)C(=S)SSC(=S)N(CC)CC		10.5 µM (active)
CCCCCCCCCCCCCCCCOS(=O)(=O)O		16.8 µM (active)
OCCC(F)(F)C(F)(F)C(F)(F)C(F)(F)F	inactive	
CCc1cccc(CC)c1N	inactive	
Nc1ccn([C@@H]2O[C@H](CO)[C@@H](O)[C@@H]2O)c(=O)n1	inactive	
O=C(O)c1cccc(C(=O)O)c1		0.323 µM (active)
c1ccc2c(c1)-c1cccc3c1c-2cc1ccccc13	inactive	
FC(F)C(F)(F)COCC1CO1 (stereo not given)	inactive	
NNC(=O)c1ccncc1	inactive	

Structure (SMILES)	outcome	AC50
O=C(NO)C1(NS(=O)(=O)c2ccc(Oc3ccc(F)cc3)cc2)CCOCC1	inactive	
c1ccc2cc3ccccc3cc2c1	inactive	
CCCCCCOC(=O)CC(CC(=O)OCCCCCC)(OC(=O)CCC)C(=O)OCCCCCC	inactive	
FC(F)(F)C(F)(F)C(F)(F)C(F)(F)C(F)(F)C(F)(F)I	inactive	
CCCCOC(=O)c1ccccc1	inactive	
COS(C)(=O)=O	inactive	
Cc1cccc(O)c1C	inactive	
CC(C)CCCCCCOC(=O)C1CCCCC1C(=O)OCCCCCCC(C)C (stereo not given)	inactive	
c1ccc(C(O[C@@H]2CCCN(CCc3ccc4c(c3)OCO4)C2)c2ccccc2)cc1	inactive	
OC[C@H]1O[C@@H]2O[C@H]3[C@H](O)[C@@H](O)[C@@H](O[C@H]4[C@H](O)[C@@H](O)[C@@H](O[C@H]5[C@H](O)[C@@H](O)[C@@H](O[C@H]6[C@H](O)[C@@H](O)[C@@H](O[C@H]7[C@H](O)[C@@H](O)[C@@H](O[C@H]1[C@H](O)[C@H]2O)O[C@@H]7CO)O[C@@H]6CO)O[C@@H]5CO)O[C@@H]4CO)O[C@@H]3CO	inactive	
CNC(C)=O	inactive	
CCCCCCCCCCCCCCO	inactive	
O=S1(=O)CCCO1	inactive	
CC(=O)c1ccccc1	inactive	
NC(N)=O	inactive	
CCCc1ccccc1	inactive	
CC[C@H](C)C(=O)O[C@H]1C[C@H](O)C=C2C=C[C@H](C)[C@H](CC[C@@H](O)C[C@@H](O)CC(=O)O)[C@H]21	inactive	
Cc1ncc([C@@H](CCCCCCc2ccc3c(n2)NCCC3)CC(=O)O)cn1	inactive	
OC[C@H]1O[C@@](CO)(O[C@H]2O[C@H](CO)[C@@H](O)[C@H](O)[C@H]2O)[C@@H](O)[C@@H]1O	inactive	
CC(C)CC(C)O (stereo not given)	inactive	
